# In PubChem BioAssay (EPA / NIEHS):
# Inconclusive results are not listed. Active and inactive are the calls of the source. The calls were made as follows, unless noted: active = hit-call score of the fitted dose curve at least 0.9, where 1 is the maximum; inconclusive = response in the unintended direction; inactive = score below 0.9.
# Columns and labels:
# [1] = target: human Peripheral-type Benzodiazepine Receptor (PBR), TSPO (gene 706) (UniProt P30536); experiment: NVS_MP_hPBR: NovaScreen (NVS) Membrane Protein Assay for human Peripheral-type Benzodiazepine Receptor (PBR) (AID 2283331);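 also: hits reduce radioligand binding relative to DMSO baseline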
# human Peripheral-type Benzodiazepine Receptor (PBR), TSPO (gene 706), sequence (P30536 whole entry, looked up): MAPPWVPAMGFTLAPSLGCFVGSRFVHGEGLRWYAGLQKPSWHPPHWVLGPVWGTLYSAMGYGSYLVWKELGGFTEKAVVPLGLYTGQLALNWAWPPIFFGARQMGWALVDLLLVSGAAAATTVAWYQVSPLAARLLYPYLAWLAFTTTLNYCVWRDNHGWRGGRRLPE
# How it was run: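 Scintillation counts of filter-bound radioligand served as read-out after 1 h chemical dosing of human colonic membrane preparations. Activity was scored as signal loss against DMSO; initial duplicates at 25 uM, confirmatory concentration series afterward.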
# [2] = target: rat Peripheral-type Benzodiazepine Receptor (PBR), Tspo (gene 24230) (UniProt P16257); experiment: NVS_MP_rPBR: NovaScreen (NVS) Membrane Protein Assay for rat Peripheral-type Benzodiazepine Receptor (PBR) (AID 2283335)
# rat Peripheral-type Benzodiazepine Receptor (PBR), Tspo (gene 24230), sequence (P16257 whole entry, looked up): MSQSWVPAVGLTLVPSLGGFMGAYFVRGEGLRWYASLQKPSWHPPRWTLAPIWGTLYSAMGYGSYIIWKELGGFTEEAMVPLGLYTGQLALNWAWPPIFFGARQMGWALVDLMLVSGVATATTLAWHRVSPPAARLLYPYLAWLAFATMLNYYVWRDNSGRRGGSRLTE
# How it was run: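 Rat kidney membranes; radioligand binding with displacement, filter-based scintillation counting, 1 h incubation. Primary screen in duplicate at 25 uM, actives followed in concentration series; loss of binding vs DMSO.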
# [3] = TAMU_PeakParms_SingleDonor1434_Chronotropy: Texas A&M University (TAMU) 1.5-hr Human Induced Pluripotent Stem Cell (iPSC)-derived Cardiomyocytes Calcium (Ca+2) Flux Assay for Cardiotoxicity: Chronotropy (changes in peak frequency) (AID 2284217; active = hit-call score of the fitted dose curve at least 0.9, where 1 is the maximum; inactive = score below 0.9); settings: actives raise or lower the signal
# How it was run: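 Beat rate, as mean Ca2+-flux peak frequency, was read from donor 1434 iPSC cardiomyocytes 90 min after exposure to 0.2–100 uM test chemical (0.5% DMSO). Wells that stopped beating were excluded; EC05 from bidirectional DMSO-referenced fitting.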
# [4] = TAMU_PeakParms_SingleDonor1434_QT: Texas A&M University (TAMU) 1.5-hr Human Induced Pluripotent Stem Cell (iPSC)-derived Cardiomyocytes Calcium (Ca+2) Flux Assay for Cardiotoxicity: QT (decay-rise ratio) (AID 2284235)
# How it was run: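 iPSC-derived cardiomyocytes (single donor 1434) dosed at 0.2, 1, 10, 100 uM final in 0.5% DMSO, 90 min at 37C. Ca2+ flux fluorescence decay/rise ratio; EC05 (5% increase versus DMSO) as POD, excluding beat-arrest and severe-notch data.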
# [5] = TAMU_PeakParms_SingleDonor1434_Asystole: Texas A&M University (TAMU) 1.5-hr Human Induced Pluripotent Stem Cell (iPSC)-derived Cardiomyocytes Calcium (Ca+2) Flux Assay for Cardiotoxicity: Asystole (quiescence of beating) (AID 2284328)
# How it was run: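 Average Ca2+-flux peak frequency (beats/s) was recorded in single-donor iPSC-derived cardiomyocytes after 90 min exposure (0.2–100 uM final, 0.5% DMSO). Asystole POD set as EC95 against DMSO, no preprocessing.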
# [6] = target: human Dual Specificity Protein Phosphatase 3 (DUSP3), DUSP3 (gene 1845) (UniProt P51452); experiment: NVS_ENZ_hDUSP3: NovaScreen (NVS) Enzymatic Assay for human Dual Specificity Protein Phosphatase 3 (DUSP3) (AID 2283152);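 also: phosphatase activity of recombinant human DUSP3 on a fluorogenic substrate without cells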
# human Dual Specificity Protein Phosphatase 3 (DUSP3), DUSP3 (gene 1845), sequence (P51452 whole entry, looked up): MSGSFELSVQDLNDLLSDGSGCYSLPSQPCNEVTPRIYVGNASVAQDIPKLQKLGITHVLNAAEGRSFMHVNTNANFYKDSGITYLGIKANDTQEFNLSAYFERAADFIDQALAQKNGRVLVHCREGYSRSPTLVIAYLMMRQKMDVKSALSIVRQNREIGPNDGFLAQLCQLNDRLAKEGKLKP
# How it was run: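 Cell-free assay with recombinant human DUSP3 and fluorogenic substrate, read by fluorescence intensity. Primary screen ran duplicate at 25 uM; actives followed up in concentration series; loss of signal versus DMSO scored.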
# [7] = target: human Phosphoinositide 3-kinase alpha (PI3Ka), PIK3CA (gene 5290) (UniProt P42336); experiment: NVS_ENZ_hPI3Ka: NovaScreen (NVS) Enzymatic Assay for human Phosphoinositide 3-kinase alpha (PI3Ka) (AID 2283196)
# human Phosphoinositide 3-kinase alpha (PI3Ka), PIK3CA (gene 5290), sequence (P42336 whole entry, looked up): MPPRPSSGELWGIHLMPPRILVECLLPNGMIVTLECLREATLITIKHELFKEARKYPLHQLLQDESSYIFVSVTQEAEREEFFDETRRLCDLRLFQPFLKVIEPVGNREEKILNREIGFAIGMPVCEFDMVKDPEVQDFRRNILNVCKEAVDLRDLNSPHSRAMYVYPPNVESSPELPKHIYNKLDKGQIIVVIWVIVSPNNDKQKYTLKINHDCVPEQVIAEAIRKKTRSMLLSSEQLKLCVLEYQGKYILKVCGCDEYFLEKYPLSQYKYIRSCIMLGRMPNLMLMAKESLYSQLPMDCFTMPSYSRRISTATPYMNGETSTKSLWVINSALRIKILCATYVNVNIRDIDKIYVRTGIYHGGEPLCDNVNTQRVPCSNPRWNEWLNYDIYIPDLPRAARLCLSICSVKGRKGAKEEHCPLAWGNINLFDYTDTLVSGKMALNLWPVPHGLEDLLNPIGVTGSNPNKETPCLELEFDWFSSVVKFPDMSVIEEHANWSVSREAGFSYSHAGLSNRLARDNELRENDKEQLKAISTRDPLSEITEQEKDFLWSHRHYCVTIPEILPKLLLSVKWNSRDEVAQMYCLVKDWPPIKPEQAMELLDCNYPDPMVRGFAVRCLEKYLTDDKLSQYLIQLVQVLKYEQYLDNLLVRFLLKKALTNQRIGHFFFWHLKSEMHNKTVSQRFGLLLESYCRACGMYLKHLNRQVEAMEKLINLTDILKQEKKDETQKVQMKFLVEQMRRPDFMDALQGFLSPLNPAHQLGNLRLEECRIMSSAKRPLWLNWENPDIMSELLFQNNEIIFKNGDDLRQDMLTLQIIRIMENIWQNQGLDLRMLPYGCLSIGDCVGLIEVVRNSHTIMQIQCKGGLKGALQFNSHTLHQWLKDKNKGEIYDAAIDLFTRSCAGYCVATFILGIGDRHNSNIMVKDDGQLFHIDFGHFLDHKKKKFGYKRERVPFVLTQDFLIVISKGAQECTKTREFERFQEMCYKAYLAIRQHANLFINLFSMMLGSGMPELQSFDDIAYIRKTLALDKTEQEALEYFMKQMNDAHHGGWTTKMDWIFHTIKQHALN
# How it was run: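 Enzyme activity as fluorescence after mobility-shift separation of substrate and product, 1 h reaction, recombinant human PI3Kα; concentration-response to 50 uM max for chemicals passing a 25 uM duplicate screen.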
# [8] = target: guinea pig Leukotriene D4 Receptor (LTD4), CYSLTR1 (gene 100135514) (UniProt Q2NNR5); experiment: NVS_GPCR_gLTD4: NovaScreen (NVS) G Protein-Coupled Receptor Assay for guinea pig Leukotriene D4 Receptor (LTD4) (AID 2283248)
# guinea pig Leukotriene D4 Receptor (LTD4), CYSLTR1 (gene 100135514), sequence (Q2NNR5 whole entry, looked up): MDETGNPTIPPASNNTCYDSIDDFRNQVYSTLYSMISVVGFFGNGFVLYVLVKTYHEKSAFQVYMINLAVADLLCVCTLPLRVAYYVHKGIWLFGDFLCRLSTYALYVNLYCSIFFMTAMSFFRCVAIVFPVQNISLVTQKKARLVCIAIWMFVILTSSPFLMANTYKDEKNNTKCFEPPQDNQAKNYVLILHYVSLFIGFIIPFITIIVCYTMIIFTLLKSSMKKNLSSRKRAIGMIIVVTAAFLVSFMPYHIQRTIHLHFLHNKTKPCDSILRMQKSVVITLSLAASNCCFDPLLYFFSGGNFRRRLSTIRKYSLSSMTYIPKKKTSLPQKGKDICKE
# How it was run: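 Radioligand displacement on guinea pig lung membranes, 1 h incubation, filtration and scintillation counting; DMSO as negative control. Duplicate 25 uM primary screen, then singleton concentration-response up to 50 uM.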
# [9] = target: Muscarinic acetylcholine receptor M2 (Homo sapiens) (UniProt P08172); experiment: NVS_GPCR_hM2: NovaScreen (NVS) G Protein-Coupled Receptor Assay for human Muscarinic, M2 Receptor (AID 2283273)
# Muscarinic acetylcholine receptor M2 (Homo sapiens), sequence (P08172 whole entry, looked up): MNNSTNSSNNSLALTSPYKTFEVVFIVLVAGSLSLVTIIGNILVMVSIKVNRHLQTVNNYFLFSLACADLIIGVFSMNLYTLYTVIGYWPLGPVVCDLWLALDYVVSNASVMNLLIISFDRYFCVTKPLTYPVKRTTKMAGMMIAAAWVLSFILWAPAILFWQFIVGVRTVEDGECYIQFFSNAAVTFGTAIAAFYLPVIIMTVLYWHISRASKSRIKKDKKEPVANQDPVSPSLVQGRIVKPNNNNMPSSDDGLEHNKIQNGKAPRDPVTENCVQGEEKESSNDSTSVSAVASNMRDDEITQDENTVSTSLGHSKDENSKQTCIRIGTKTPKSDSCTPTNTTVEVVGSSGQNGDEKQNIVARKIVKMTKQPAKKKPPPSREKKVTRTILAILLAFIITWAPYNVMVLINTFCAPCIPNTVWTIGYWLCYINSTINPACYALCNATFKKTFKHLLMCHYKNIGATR
# How it was run: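 CHO membrane prep, radioligand + test compound, 1 h; filtration, scintillation count. Screen 25 uM duplicate → conc. series for actives. Readout: decrease in binding vs DMSO control.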
# [10] = target: human Neurokinin, NK2 Receptor, TACR2 (gene 6865) (UniProt P21452); experiment: NVS_GPCR_hNK2: NovaScreen (NVS) G Protein-Coupled Receptor Assay for human Neurokinin, NK2 Receptor (AID 2283278);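 also: actives reduce bound radioligand signal relative to DMSO baseline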
# human Neurokinin, NK2 Receptor, TACR2 (gene 6865), sequence (P21452 whole entry, looked up): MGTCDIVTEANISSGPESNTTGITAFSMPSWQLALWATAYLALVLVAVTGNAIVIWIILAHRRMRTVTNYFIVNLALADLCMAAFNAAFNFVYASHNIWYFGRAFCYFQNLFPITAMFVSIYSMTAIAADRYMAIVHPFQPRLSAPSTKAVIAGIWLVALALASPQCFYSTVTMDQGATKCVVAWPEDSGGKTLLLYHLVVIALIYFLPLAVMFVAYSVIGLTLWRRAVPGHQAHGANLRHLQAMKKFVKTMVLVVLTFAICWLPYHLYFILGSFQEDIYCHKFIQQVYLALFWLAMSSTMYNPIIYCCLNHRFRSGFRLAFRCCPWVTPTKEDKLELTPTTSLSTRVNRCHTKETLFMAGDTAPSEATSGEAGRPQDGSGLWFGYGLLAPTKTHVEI
# How it was run: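 Cell-free radioligand binding using receptor protein extracted from CHO cells; readings taken 4 hours after chemical dosing by filter-based scintillation counting. Primary screen ran single concentration (25 uM) in duplicate; actives followed up in concentration series, loss-of-signal versus DMSO baseline.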
# [11] = target: human Opioid Receptor Mu (Opiate Mu), OPRM1 (gene 4988) (UniProt P35372); experiment: NVS_GPCR_hOpiate_mu: NovaScreen (NVS) G Protein-Coupled Receptor Assay for human Opioid Receptor Mu (Opiate Mu) (AID 2283290);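 also: hits lower bound tracer signal versus DMSO meaning displacement of the ligand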
# human Opioid Receptor Mu (Opiate Mu), OPRM1 (gene 4988), sequence (P35372 whole entry, looked up): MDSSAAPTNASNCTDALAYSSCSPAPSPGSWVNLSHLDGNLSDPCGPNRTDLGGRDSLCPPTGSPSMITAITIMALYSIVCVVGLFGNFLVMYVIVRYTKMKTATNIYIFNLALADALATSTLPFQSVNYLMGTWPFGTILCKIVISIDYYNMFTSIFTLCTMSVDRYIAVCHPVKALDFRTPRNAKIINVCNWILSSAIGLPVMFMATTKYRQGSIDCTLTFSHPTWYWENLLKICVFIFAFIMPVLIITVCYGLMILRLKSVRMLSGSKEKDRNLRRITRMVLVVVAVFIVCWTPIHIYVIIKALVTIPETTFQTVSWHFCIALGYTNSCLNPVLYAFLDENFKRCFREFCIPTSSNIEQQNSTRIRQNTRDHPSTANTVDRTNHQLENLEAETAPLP
# How it was run: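 Primary screen in duplicate at 25 uM, with actives followed in concentration series. CHO-derived receptor membranes, cell-free; bound radioligand read by scintillation counting after filtration at 2.5 h, decrease scored against DMSO.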
# [12] = NVS_IC_rCaBTZCHL: NovaScreen (NVS) Ion Channel Assay for Calcium Channel, Type L, Benzothiazepine Site (CaBTZCHL) (AID 2283337)
# How it was run: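 Radioligand displacement at the benzothiazepine site using rat cortical membranes; bound label measured by filtration and scintillation counting 1.5 h after dosing. Single-point 25 uM in duplicate, then concentration series; DMSO baseline.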
# [13] = target: guinea pig Sigma Receptor, Non-selective Binding, SIGMAR1 (gene 100135589) (UniProt Q60492); experiment: NVS_OR_gSIGMA_NonSelective: NovaScreen (NVS) Nuclear Receptor Binding Assay for guinea pig Sigma Receptor, Non-selective Binding (AID 2283367)
# guinea pig Sigma Receptor, Non-selective Binding, SIGMAR1 (gene 100135589), sequence (Q60492 whole entry, looked up): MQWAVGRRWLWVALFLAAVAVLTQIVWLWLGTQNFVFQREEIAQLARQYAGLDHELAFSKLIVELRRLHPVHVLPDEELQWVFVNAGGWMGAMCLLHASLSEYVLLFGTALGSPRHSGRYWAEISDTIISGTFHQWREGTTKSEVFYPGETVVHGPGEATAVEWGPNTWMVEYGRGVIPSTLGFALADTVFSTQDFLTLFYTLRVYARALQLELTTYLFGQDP
# How it was run: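 gp brain membr., radioligand displacement, 1 h, filtration + scint. counting; DMSO = baseline; 25 uM x2 primary, conc.-response confirm.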
# [14] = target: human Dopamine Transporter (DAT), SLC6A3 (gene 6531) (UniProt Q01959); experiment: NVS_TR_hDAT: NovaScreen (NVS) Transporter Assay for human Dopamine Transporter (DAT) (AID 2283374);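 also: activity means loss of bound radioligand signal relative to DMSO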
# human Dopamine Transporter (DAT), SLC6A3 (gene 6531), sequence (Q01959 whole entry, looked up): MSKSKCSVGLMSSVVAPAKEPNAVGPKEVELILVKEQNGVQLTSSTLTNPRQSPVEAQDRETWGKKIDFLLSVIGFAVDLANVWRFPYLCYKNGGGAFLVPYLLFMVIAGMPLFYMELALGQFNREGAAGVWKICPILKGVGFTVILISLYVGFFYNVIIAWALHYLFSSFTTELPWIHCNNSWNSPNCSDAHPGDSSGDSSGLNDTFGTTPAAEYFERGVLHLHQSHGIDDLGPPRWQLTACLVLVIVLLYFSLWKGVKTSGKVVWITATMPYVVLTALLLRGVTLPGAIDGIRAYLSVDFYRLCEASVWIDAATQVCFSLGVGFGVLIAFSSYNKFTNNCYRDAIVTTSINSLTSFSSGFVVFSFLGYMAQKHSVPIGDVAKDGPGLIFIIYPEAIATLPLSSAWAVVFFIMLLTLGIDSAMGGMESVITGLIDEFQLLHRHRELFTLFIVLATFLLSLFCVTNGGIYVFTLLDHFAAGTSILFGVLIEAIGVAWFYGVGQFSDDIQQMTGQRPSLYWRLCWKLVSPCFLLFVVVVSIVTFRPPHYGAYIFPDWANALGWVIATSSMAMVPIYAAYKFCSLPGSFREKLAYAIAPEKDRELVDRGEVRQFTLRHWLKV
# How it was run: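 Test chemicals were first screened in duplicate at 25 uM, with actives retested as concentration series. Displacement of a specific radioligand from cell-free human dopamine transporter was measured after 1 h by filtration and scintillation counting.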
# [15] = ATG_DR4_LXR_CIS: Attagene CIS-FACTORIAL HepG2 Assay for human Liver X Receptor (LXR), DR4 submotif (AID 2282929; active = hit-call score of the fitted dose curve at least 0.9, where 1 is the maximum; inactive = score below 0.9); settings: HepG2 Attagene DR4 cis-reporter, mRNA transcription; actives raise or lower the signal
# How it was run: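 Fluorescence intensity of labelled reporter cDNA fragments, separated by capillary electrophoresis, gives the signal. HepG2 cells bearing cis-regulated reporter constructs were treated 24 h; activity fitted bidirectionally relative to DMSO negative control.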
# [16] = target: Aryl hydrocarbon receptor (Homo sapiens) (UniProt P35869); experiment: ATG_Ahr_CIS: Attagene CIS-FACTORIAL HepG2 Assay for human Aryl Hydrocarbon Receptor (Ahr) (AID 2282930; active = hit-call score of the fitted dose curve at least 0.9, where 1 is the maximum; inactive = score below 0.9); settings: HepG2 AhR cis-factorial reporter transcription; actives raise or lower the signal
# Aryl hydrocarbon receptor (Homo sapiens), sequence (P35869 whole entry, looked up): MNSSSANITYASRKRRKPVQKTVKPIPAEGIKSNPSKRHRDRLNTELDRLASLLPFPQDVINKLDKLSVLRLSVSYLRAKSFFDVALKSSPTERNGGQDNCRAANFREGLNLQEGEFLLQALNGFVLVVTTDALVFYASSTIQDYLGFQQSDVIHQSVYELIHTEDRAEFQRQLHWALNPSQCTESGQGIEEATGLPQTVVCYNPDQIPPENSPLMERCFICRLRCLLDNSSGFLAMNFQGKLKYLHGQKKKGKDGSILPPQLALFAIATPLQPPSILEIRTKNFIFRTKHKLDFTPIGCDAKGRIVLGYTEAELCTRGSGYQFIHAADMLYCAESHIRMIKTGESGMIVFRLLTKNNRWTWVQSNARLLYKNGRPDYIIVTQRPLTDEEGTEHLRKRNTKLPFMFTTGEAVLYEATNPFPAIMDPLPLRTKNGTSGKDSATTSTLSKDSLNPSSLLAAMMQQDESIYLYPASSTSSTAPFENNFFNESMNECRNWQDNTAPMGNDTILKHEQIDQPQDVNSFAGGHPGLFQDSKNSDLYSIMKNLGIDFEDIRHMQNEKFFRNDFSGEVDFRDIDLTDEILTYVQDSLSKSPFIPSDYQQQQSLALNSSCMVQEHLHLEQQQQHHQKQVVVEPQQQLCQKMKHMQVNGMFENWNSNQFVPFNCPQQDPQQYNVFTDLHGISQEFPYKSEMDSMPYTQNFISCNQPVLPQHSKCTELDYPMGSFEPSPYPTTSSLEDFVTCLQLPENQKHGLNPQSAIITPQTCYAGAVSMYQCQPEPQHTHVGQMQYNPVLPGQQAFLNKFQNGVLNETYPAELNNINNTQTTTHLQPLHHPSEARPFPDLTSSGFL
# How it was run: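 Transient MRTU transfection of HepG2 → 24 h compound exposure → total RNA, oligo(dT) RT → PCR, 6-FAM extension, HpaI cut → CE fluorescence. DMSO = baseline; bidirectional curve fit.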
# [17] = IUF_NPC5_oligodendrocyte_differentiation_120hr: Leibniz Research Institute for Environmental Medicine (IUF) 120-hour Oligodendrocyte Differentiation Assay (NPC5) (AID 2284304);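 also: primary human fetal neural progenitor spheres plated to migrate and differentiate; share of O4-positive cells among Hoechst nuclei found by CNN image analysis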
# How it was run: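 After plating on poly-D-lysine/laminin, fetal-derived hNPC spheres differentiated for 120 h at 37C in compound-containing N2 medium, refreshed by half on day 3. O4 immunostaining over Hoechst nuclei in the migration zone gave oligodendrocyte percentage relative to DMSO.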
# [18] = CCTE_Mundy_HCI_iCellGluta_NOG_NeuriteLength: CCTE's Neurite Outgrowth Assay in iCellGluta cells for Neurite Length, Mundy Lab (AID 2284318)
# How it was run: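 Automated high-content imaging of betaIII-tubulin (Alexa Fluor-488) and Hoechst-stained cells gave neurite length, normalized to the DMSO baseline.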
# [19] = CCTE_Mundy_HCI_iCellGluta_NOG_NeuronCount: CCTE's Neurite Outgrowth Assay in iCellGluta cells for Neuron Count, Mundy Lab (AID 2284340);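 also: cells fixed about 48 h after compound addition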
# How it was run: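 Neuron count read by automated high-content imaging of Hoechst 33342 and betaIII-tubulin/Alexa Fluor-488 labelling in human iPSC glutamatergic neurons. Activity fitted relative to DMSO.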
# [20] = CCTE_Mundy_HCI_iCellGluta_NOG_NeuriteCount: CCTE's Neurite Outgrowth Assay in iCellGluta cells for Neurite Count, Mundy Lab (AID 2284342);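 also: chemical exposure about 48 hours starting 2 hours after plating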
structure (smiles),measurement,setting,value
CC(=[OH+])/C=C(/C)[O-].CC(=[OH+])/C=C(/C)[O-].CC(=[OH+])/C=C(/C)[O-].[Al],outcome,[1],inactive
same,AC50,[2],7.03 µM (active)
Nc1nc(N)c2nc(-c3ccccc3)c(N)nc2n1,outcome,[3],inactive
same,outcome,[4],inactive
same,outcome,[5],inactive
CCCCCCCCCCCCCCCCCC[N+](C)(C)C,AC50,[6],7.9 µM (active)
same,AC50,[7],3.68 µM (active)
same,outcome,[8],inactive
same,AC50,[9],1.06 µM (active)
same,AC50,[10],4.53 µM (active)
same,AC50,[11],3.4 µM (active)
same,outcome,[12],inactive
same,AC50,[13],2.61 µM (active)
same,AC50,[14],2.52 µM (active)
COc1ccc2ccccc2c1,outcome,[15],inactive
same,outcome,[16],inactive
NC(N)=Nc1nc(CSCCC(N)=NS(N)(=O)=O)cs1,outcome,[17],inactive
same,outcome,[18],inactive
same,outcome,[19],inactive
same,outcome,[20],inactive
